These results are taken from the supplement of paper PMC6522484.

± gives the standard deviation of the averaged measurements.

Experiment [1] deals with DLD1. The experiment in a line: cell viability (CellTiter-Glo) relative to plate median (fraction of plate median); higher = more viable cells. The conditions noted are these: 5 µM; treatment time 24 h; reporter: 7TFP. The method, boiled down: (§1)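 Colorectal cancer cell lines stably transduced with lentiviral TCF/Wnt firefly luciferase reporters (7TFP or TCF4/Wnt) were seeded in 384-well plates. 24 h later they received library compounds at a final 5 µM for 24 h. Parallel plates were read for firefly luciferase or CellTiterGlo luminescence on a Tecan F500 reader. Each well's signal was normalised to the plate median (webcellHTS2, additive, no log transformation), and the mean of two independent replicates is reported.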

In a further experiment the test system is HCT116. Described as above. The note with it: 5 µM; treatment time 24 h; reporter: TCF4/Wnt. The method, boiled down:
as §1

Experiment [2] relates to SW480. The description is as above. The conditions noted are these: 5 µM; treatment time 24 h; reporter: 7TFP. The method, boiled down: as §1
The test system of experiment [3] is DLD1. The experiment in a line: TCF/Wnt firefly luciferase reporter signal relative to plate median (fraction of plate median); higher = higher Wnt reporter signal. The conditions noted are these: 5 µM; treatment time 24 h; reporter: 7TFP. The method, boiled down: as §1
The test system of experiment [4] is SW480. Described as above. The conditions noted are these: 5 µM; treatment time 24 h; reporter: 7TFP. The method, boiled down:
as §1

Consider `CC1=CC(=O)c2ccccc2C1=O`, for which the cell viability is 1.04 ± 0.05 in the experiment on DLD1 [1], 0.955 ± 0.064 with HCT116 and 1.025 ± 0.0071 in the experiment with SW480 [2]. Besides, the “TCF/Wnt firefly luciferase reporter signal” value in the experiment on DLD1 [3] was 1.02 ± 0.044; with SW480 [4], 0.914 ± 0.013.

Take `COc1ccc(-c2cc(=O)c3c(O)cc(O[C@H]4O[C@H](CO[C@@H]5O[C@@H](C)[C@H](O)[C@@H](O)[C@H]5O)[C@@H](O)[C@H](O)[C@H]4O)cc3o2)cc1`: the cell viability in the experiment with DLD1 [1] amounted to 0.995 ± 0.079; in the experiment on HCT116, 0.88 ± 0.1; with SW480 [2], 0.979 ± 0.059. Also, the “TCF/Wnt firefly luciferase reporter signal” value was determined as 1.02 ± 0.029 in the experiment with DLD1 [3] and 0.9475 ± 0.00071 in the experiment with SW480 [4].

With `COc1cc(-c2cc(=O)c3c(O)c(OC)c(OC)c(OC)c3o2)cc(OC)c1OC`, the figures for the cell viability with DLD1 [1], in the experiment with HCT116 and with SW480 [2] were 0.948 ± 0.073, 1.06 ± 0.098 and 0.956 ± 0.02, respectively. Besides, the entries for the “TCF/Wnt firefly luciferase reporter signal” value in the experiment on DLD1 [3] and in the experiment on SW480 [4] were 1.02 ± 0.028 and 0.936 ± 0.021, respectively.

As to `CC1=C(/C=C/C(C)=C/C=C/C(C)=C\C(=O)O)C(C)(C)CCC1`, the results for the cell viability with DLD1 [1], in the experiment with HCT116 and in the experiment with SW480 [2] were 1.02 ± 0.05, 0.949 ± 0.1 and 0.967 ± 0.012, respectively. In addition, the “TCF/Wnt firefly luciferase reporter signal” value in the experiment with DLD1 [3] turned out to be 0.827 ± 0.097; with SW480 [4], 0.872 ± 0.044.

With `CC(=O)NO`, the cell viability in the experiment on DLD1 [1] was 1.035 ± 0.0071; in the experiment on HCT116, 0.999 ± 0.059; with SW480 [2], 1.05 ± 0.057. The “TCF/Wnt firefly luciferase reporter signal” value with DLD1 [3] worked out at 1.155 ± 0.0071; with SW480 [4] it was 1.075 ± 0.0071.

On to `C=CCSSSCC=C`, for which the values for the cell viability with DLD1 [1], with HCT116 and with SW480 [2] were 1.05 ± 0.09, 1.09 ± 0.014 and 0.99 ± 0.042, respectively. Further, the “TCF/Wnt firefly luciferase reporter signal” value in the experiment with DLD1 [3] came out at 1.02 ± 0.073; in the experiment with SW480 [4] it was 0.874 ± 0.013.

As to `CO[C@H]1C[C@H](O[C@H]2[C@H](C)[C@@H](O[C@@H]3O[C@H](C)C[C@H](N(C)C)[C@H]3OC(C)=O)[C@@H](C)C[C@@]3(CO3)C(=O)[C@H](C)[C@@H](OC(C)=O)[C@@H](C)[C@@H](C)OC(=O)[C@@H]2C)O[C@@H](C)[C@@H]1OC(C)=O`, the cell viability with DLD1 [1] was 1.06; in the experiment on HCT116 it was 1.01 ± 0.19; with SW480 [2], 0.956 ± 0.03. Also, the entries for the “TCF/Wnt firefly luciferase reporter signal” value with DLD1 [3] and in the experiment on SW480 [4] were 1.03 ± 0.11 and 0.945 ± 0.12, respectively.

As to `COc1cc(OC)c2c(=O)c(-c3ccccc3)c(C)oc2c1OC`, the cell viability turned out to be 1.07 ± 0.15 in the experiment with DLD1 [1], 1.05 ± 0.078 with HCT116 and 1.01 ± 0.052 with SW480 [2]. Moreover, the “TCF/Wnt firefly luciferase reporter signal” value was 1 ± 0.069 with DLD1 [3] and 0.9545 ± 0.00071 with SW480 [4].

Consider `C=CCSCC(N)C(=O)O` (stereo not given), for which the values for the cell viability in the experiment with DLD1 [1], in the experiment with HCT116 and in the experiment with SW480 [2] were 1.015 ± 0.0071, 0.976 ± 0.15 and 1.01 ± 0.05, respectively. Also, the entries for the “TCF/Wnt firefly luciferase reporter signal” value in the experiment on DLD1 [3] and with SW480 [4] were 0.923 ± 0.027 and 0.923 ± 0.02, respectively.

As for `COc1ccc(-c2coc3cc(O)ccc3c2=O)cc1`, the cell viability in the experiment with DLD1 [1] turned out to be 1.01 ± 0.071; in the experiment on HCT116 it was 1.01 ± 0.15; in the experiment with SW480 [2] it was 0.9355 ± 0.00071. The “TCF/Wnt firefly luciferase reporter signal” value in the experiment on DLD1 [3] amounted to 0.998 ± 0.046; with SW480 [4] it was 0.972 ± 0.069.

With `O=C(O)CCCCCCCCCCCC[C@@H]1C=CCC1`, the cell viability was determined as 1 ± 0.055 in the experiment on DLD1 [1], 1.03 ± 0.058 with HCT116 and 0.966 ± 0.1 with SW480 [2]. For the same molecule, the “TCF/Wnt firefly luciferase reporter signal” value amounted to 1.15 ± 0.014 with DLD1 [3] and 1 ± 0.096 in the experiment with SW480 [4].

Consider `COc1cc2nc(N3CCN(C(=O)C4CCCO4)CC3)nc(N)c2cc1OC` (stereo not given), for which the cell viability came out at 1.05 ± 0.05 with DLD1 [1], 0.991 ± 0.11 with HCT116 and 1.03 ± 0.05 in the experiment with SW480 [2]. Moreover, the “TCF/Wnt firefly luciferase reporter signal” value turned out to be 1.14 ± 0.13 in the experiment on DLD1 [3] and 1 ± 0.039 in the experiment on SW480 [4].

`CS(=O)(=O)CCCCN=C=S`: the cell viability in the experiment with DLD1 [1] is 0.722 ± 0.18; in the experiment on HCT116, 0.8885 ± 0.00071; in the experiment with SW480 [2] it was 0.83 ± 0.03. For the same molecule, the “TCF/Wnt firefly luciferase reporter signal” value in the experiment with DLD1 [3] is 0.83 ± 0.067; with SW480 [4] it was 0.867 ± 0.12.

Regarding `C#CCCCCCCCCCCCc1ccco1`, the values for the cell viability in the experiment with DLD1 [1], in the experiment on HCT116 and in the experiment on SW480 [2] were 0.997 ± 0.033, 1.03 ± 0.014 and 1.075 ± 0.0071, respectively. In addition, the entries for the “TCF/Wnt firefly luciferase reporter signal” value in the experiment on DLD1 [3] and in the experiment with SW480 [4] were 1.145 ± 0.0071 and 0.953 ± 0.096, respectively.

In the case of `CC(=O)OCC(COC(C)=O)OC(C)=O`, the results for the cell viability in the experiment on DLD1 [1], in the experiment on HCT116 and in the experiment with SW480 [2] were 0.905 ± 0.08, 0.962 ± 0.082 and 0.948 ± 0.0099, respectively. In addition, the “TCF/Wnt firefly luciferase reporter signal” value worked out at 0.929 ± 0.079 in the experiment with DLD1 [3] and 1 ± 0.011 in the experiment with SW480 [4].

In the case of `CN1CCN(C(c2ccccc2)c2ccccc2)CC1`, the figures for the cell viability in the experiment with DLD1 [1], with HCT116 and with SW480 [2] were 1.04 ± 0.021, 0.953 ± 0.018 and 1.07 ± 0.028, respectively. For the same molecule, the “TCF/Wnt firefly luciferase reporter signal” value with DLD1 [3] amounted to 0.977 ± 0.12; with SW480 [4], 1.01 ± 0.12.

As for `C[N+](C)(C)CCOC(N)=O`, the cell viability amounted to 0.994 ± 0.023 in the experiment with DLD1 [1], 1.15 ± 0.057 in the experiment with HCT116 and 0.9925 ± 0.0078 in the experiment with SW480 [2]. The “TCF/Wnt firefly luciferase reporter signal” value was determined as 1.13 ± 0.14 with DLD1 [3] and 0.847 ± 0.064 with SW480 [4].

On to `CC(C)c1c(O)ccc2c1CC[C@H]1C(C)(C)CCC[C@]21C`, for which the cell viability is 1.16 ± 0.12 in the experiment on DLD1 [1], 1 ± 0.13 with HCT116 and 1.03 ± 0.076 in the experiment on SW480 [2]. For the same molecule, the “TCF/Wnt firefly luciferase reporter signal” value in the experiment with DLD1 [3] was determined as 0.855 ± 0.11; with SW480 [4] it was 0.996 ± 0.035.

As for `Cn1ccnc1S`, the figures for the cell viability in the experiment on DLD1 [1], in the experiment with HCT116 and with SW480 [2] were 0.997 ± 0.047, 1.04 ± 0.021 and 0.981 ± 0.021, respectively. In addition, the entries for the “TCF/Wnt firefly luciferase reporter signal” value in the experiment on DLD1 [3] and with SW480 [4] were 0.988 ± 0.088 and 0.95 ± 0.071, respectively.

`COc1cc(/C=C/C(=O)N2CCC=CC2=O)cc(OC)c1OC`: the cell viability in the experiment on DLD1 [1] was determined as 0.939 ± 0.037; in the experiment with HCT116 it was 0.717 ± 0.099; in the experiment with SW480 [2], 1.11 ± 0.042. The “TCF/Wnt firefly luciferase reporter signal” value amounted to 0.704 ± 0.14 with DLD1 [3] and 0.773 ± 0.095 with SW480 [4].

On to `CCC[C@@H]1C[C@@H](C(=O)N[C@@H]([C@H]2O[C@H](SC)[C@H](O)[C@@H](O)[C@H]2O)[C@H](C)Cl)N(C)C1`, for which the cell viability with DLD1 [1] was 0.966 ± 0.15; in the experiment on HCT116, 1 ± 0.042; with SW480 [2] it was 1.07 ± 0.057. Also, the “TCF/Wnt firefly luciferase reporter signal” value with DLD1 [3] was 0.907 ± 0.028; with SW480 [4], 1.04 ± 0.028.

`O=c1c(-c2ccc(O)cc2)coc2cc(O)ccc12` [Daidzein (Biofocus)]: the cell viability worked out at 1.02 ± 0.03 in the experiment with DLD1 [1], 1.16 ± 0.11 in the experiment with HCT116 and 1.05 ± 0.057 in the experiment on SW480 [2]. The figures for the “TCF/Wnt firefly luciferase reporter signal” value in the experiment with DLD1 [3] and in the experiment with SW480 [4] were 1.11 ± 0.11 and 0.976 ± 0.091, respectively.

Regarding `C#C[C@]1(OC(C)=O)CC[C@H]2[C@@H]3CCC4=CC(=O)CC[C@@H]4[C@H]3CC[C@@]21C`, the results for the cell viability in the experiment on DLD1 [1], in the experiment on HCT116 and in the experiment with SW480 [2] were 0.87 ± 0.018, 0.964 ± 0.094 and 0.973 ± 0.052, respectively. Moreover, the “TCF/Wnt firefly luciferase reporter signal” value was determined as 0.925 ± 0.022 in the experiment on DLD1 [3] and 0.768 ± 0.023 in the experiment on SW480 [4].

As to `CN1CC(=O)NC1=N`, the cell viability in the experiment on DLD1 [1] is 1.02 ± 0.04; in the experiment on HCT116, 0.943 ± 0.021; in the experiment with SW480 [2] it was 1.02 ± 0.021. In addition, the “TCF/Wnt firefly luciferase reporter signal” value with DLD1 [3] was determined as 0.979 ± 0.059; in the experiment on SW480 [4], 0.935 ± 0.13.

Consider `CC[C@@H]1C(=O)N(C)c2cnc(Nc3ccc(C(=O)N[C@H]4CC[C@H](N5CCN(CC6CC6)CC5)CC4)cc3OC)nc2N1C(C)C` [Volasertib], for which the cell viability in the experiment on DLD1 [1] worked out at 1 ± 0.036; with HCT116, 0.666 ± 0.095; with SW480 [2], 1.21 ± 0.078. The “TCF/Wnt firefly luciferase reporter signal” value is 0.91 ± 0.17 with DLD1 [3] and 1.06 ± 0.042 with SW480 [4].

`O=C(CNC(=O)c1ccc(Cl)cc1)NO`: the cell viability in the experiment on DLD1 [1] was 0.978 ± 0.025; in the experiment on HCT116, 1 ± 0.041; in the experiment on SW480 [2], 0.931 ± 0.026. Further, the “TCF/Wnt firefly luciferase reporter signal” value in the experiment with DLD1 [3] came to 1.03 ± 0.048; in the experiment with SW480 [4] it was 1.13 ± 0.028.

`C=CC(N)CCC(=O)O` (stereo not given): the cell viability in the experiment with DLD1 [1] amounted to 1.06 ± 0.021; in the experiment with HCT116, 0.934 ± 0.086; with SW480 [2] it was 1.06. Also, the “TCF/Wnt firefly luciferase reporter signal” value turned out to be 0.952 ± 0.21 in the experiment with DLD1 [3] and 1.06 ± 0.092 in the experiment on SW480 [4].
